Compounds without any hit were thinned out: in the full panel of roughly 83,000, 20% have a hit.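 Results are percent growth after 48 hours of single-concentration exposure. 100 means growth as in untreated cells, lower positive values show inhibition; negative values down to -100 show cell death.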 Activity calls are given as the source filed them. The calls were made as follows: active = growth percent below 10; inactive = the rest.

The test deals with HL-60(TB) leukemia. The test can be described thus: NCI-60 one-dose screen, 48 h (100 = growth as untreated, 0 = no growth, -100 = all killed). Conditions: 10 µM unless noted.
Take `Nc1nc2ccc([C@@H]3Nc4ccc5[nH]ncc5c4[C@H]4[C@H]5CCC(C5)[C@H]43)cc2s1`: the growth was 12.4% (inactive). The same measure for `CCCCCCCCCCCCNC(=O)N[C@H](C(=O)N[C@H]1/C=C/OCCNC(=O)/C=C/[C@H](C(C)C)NC1=O)C(C)C`: 93.8% (inactive); for `Cc1cc(-c2cc(OC(=O)c3ccccc3)ccc2Cl)cc2nnc(Nc3ccc(OCCN4CCCC4)cc3)nc12`: 116% (inactive); for `COc1ccc(/C(Cl)=N/N=C(\Cl)c2cc(OC)c(OC)c(OC)c2)cc1OC(C)=O`: 81.2% (inactive). Then `CCC/C=C(\C)C(C)(C#N)C(=O)OCC` (stereo unspecified), with 103% (inactive); and `Cc1cc(C)nc(SC2=C(Nc3cccc(Cl)c3C)C(=O)N(Cc3ccccc3)C2=O)n1`, with 10.4% [30 µM] (inactive); and `CC(=O)[C@@H]1CC[C@]2(C(N)=O)CC[C@]3(C)[C@H](CC[C@@H]4[C@@]5(C)CCCNC(C)(C)[C@@H]5CC[C@]43C)[C@@H]12`, with 91% (inactive).

Regarding `Cc1ccc(/C=C(\C#N)c2cc3ccccc3[nH]2)cc1`, the growth is 22.8% (inactive).

In the case of `O=C(C[C@]1(O)C(=O)Nc2ccc(Br)cc21)c1ccco1`, the growth was 107% (inactive). The same measure for `CN=C(N)N/N=C(\c1ccccc1)c1ccc(Br)cc1`: -52.5% (active); for `COc1ccc(C(c2cc(OC)c(OC)c(OC)c2)N2CCN(Cc3ccccc3)CC2)cc1` (stereo unspecified): 23% (inactive); for `Cc1cc2ccccc2c[n+]1CC(=O)c1ccc(-c2ccccc2)cc1`: 22.5% (inactive). The same measure for `O=C(c1ccc(Cl)cc1)c1ccc(Cl)cc1`: 113% (inactive); for `CC(C)(C)NCCC(O)c1cc(C(F)(F)F)nc2c(C(F)(F)F)cccc12` (stereo unspecified): 73.5% (inactive); for `CCOC(=O)c1cnn(CC(O)c2ccc(F)cc2)c1NC(=O)Nc1ccccc1F` (stereo unspecified): 102% (inactive). The same measure for `O=C(c1nc2ccccc2[nH]1)C1C(c2cccc([N+](=O)[O-])c2)C2CC3CCCCC3N2[C@@]12C(=O)Nc1cc(Cl)ccc12` (stereo partly specified): 4.05% (active); for `CSc1nc(N)c(NS(=O)(=O)c2ccc(C(C)=O)cc2)c(=O)[nH]1`: 108% (inactive). Turning to `Nc1nc(-c2cccc(Br)c2)cc(-c2cc3ccccc3oc2=O)n1`, the growth was 100% (inactive). For `CCOC(=O)c1cc(C(=O)c2ccc(F)cc2F)n2ccccc12`, the growth was 96.4% (inactive).

Turning to `COc1cc2c(c(OC)c1)C1c3ccccc3NC(=O)N1CC2` (stereo unspecified), the growth is -3.91% (active).

For `O=C(Nc1ccccc1O)c1ccc(CNc2ccnc(C(F)(F)F)c2)cc1`, the growth was -32.9% (active). Take `COc1cccc2c1n([O-])c1cccc(OC)c1[n+]2=O`: the growth is 10.3% (inactive). Then `CC(C)=CC/C=C(/C)[C@H]1CC[C@]2(C)[C@@H]1CC[C@@H]1[C@@]3(C)CCC(=O)NC(C)(C)[C@@H]3CC[C@]12C`, with -22.1% [100 µM] (active); and `O=c1oc2ccc(I)cc2c(=O)n1-c1ccc(I)cc1F`, with -49.1% (active). On to `O=C(CI)OCC(COC(=O)CI)OC(=O)CI`, for which the growth is 53.3% (inactive). In the case of `O=C1/C(=C\c2cn(Cc3ccccc3)c3ccc(Br)cc23)c2ccccc2N1c1c(Cl)cccc1Cl`, the growth is 97% (inactive).

Values taken from PubChem BioAssay (NCI).
